Test results reported in PubChem BioAssay (NCI).
“And” between values parts separate entries of the source, which are not always exact repeats. Equal values may be shown once. About 83,000 compounds went through this panel and 20% of them were active in at least one assay; those are over-represented in the sample as a whole.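 Testing used 96-well plates and a 48-hour single-concentration exposure. Example: -40 means 40% of the starting cells died.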 The source made the active and inactive calls. How the source made its calls: active means growth percent below 10; inactive means the rest.

Experiments:
Assay in all cases: NCI-60 one-dose screen, 48 h (100 = growth as untreated, 0 = no growth, -100 = all killed)
Conditions in all cases: 10 µM unless noted
SR leukemia = system: SR leukemia
RPMI-8226 leukemia = system: RPMI-8226 leukemia
OVCAR-8 ovarian = system: OVCAR-8 ovarian
OVCAR-5 ovarian = system: OVCAR-5 ovarian
OVCAR-4 ovarian = system: OVCAR-4 ovarian
SK-OV-3 ovarian = system: SK-OV-3 ovarian
IGROV1 ovarian = system: IGROV1 ovarian
OVCAR-3 ovarian = system: OVCAR-3 ovarian
HS 578T breast = system: HS 578T breast
NCI/ADR-RES ovarian = system: NCI/ADR-RES ovarian
T-47D breast = system: T-47D breast
BT-549 breast = system: BT-549 breast
MDA-MB-435 melanoma = system: MDA-MB-435 melanoma
SW-620 colon = system: SW-620 colon
MCF7 breast = system: MCF7 breast
HCT-116 colon = system: HCT-116 colon
HCC-2998 colon = system: HCC-2998 colon
KM12 colon = system: KM12 colon

Measured: growth

FC(F)(F)Sc1ccc(/C=C/c2cc(/C=C/c3ccc(SC(F)(F)F)cc3)n(-c3ccccc3)n2)cc1
inactive: SR leukemia 91.4% | RPMI-8226 leukemia 93.9% | OVCAR-8 ovarian 95.1% | OVCAR-5 ovarian 110% | OVCAR-4 ovarian 92.3% | SK-OV-3 ovarian 88.1% | IGROV1 ovarian 99.9% | OVCAR-3 ovarian 95.5% | HS 578T breast 98.8% | NCI/ADR-RES ovarian 98.5% | T-47D breast 84.3% | BT-549 breast 103% | MDA-MB-435 melanoma 91.7% | SW-620 colon 94.9% | MCF7 breast 89% | HCT-116 colon 94.3% | HCC-2998 colon 101% | KM12 colon 95.2%

[Cu+].[NH-][C@H]1C[N-]C(=O)[C@H]([C@H]2CCN=C(N)N2)[N-]C(=O)/C(=C\NC(N)=O)[N-]C(=O)[C@H](CNC(=O)C[C@@H](N)CCCN)[N-]C(=O)[C@H](CO)[N-]C1=O
inactive: SR leukemia 96.1% | RPMI-8226 leukemia 103% | OVCAR-8 ovarian 106% | OVCAR-5 ovarian 113% | OVCAR-4 ovarian 99.9% | SK-OV-3 ovarian 71.3% | IGROV1 ovarian 109% | OVCAR-3 ovarian 104% | HS 578T breast 97% | NCI/ADR-RES ovarian 103% | T-47D breast 89.5% | BT-549 breast 104% | MDA-MB-435 melanoma 94.3% | SW-620 colon 91.7% | MCF7 breast 101% | HCT-116 colon 97.4% | HCC-2998 colon 110% | KM12 colon 101%

COc1cc(CNC(=O)CCCC/C=C/C(C)C)ccc1O
inactive: SR leukemia 91.7% and 99% | RPMI-8226 leukemia 100% and 94.7% | OVCAR-8 ovarian 109% | OVCAR-5 ovarian 92.7% | OVCAR-4 ovarian 93.3% and 104% | SK-OV-3 ovarian 117% and 105% | IGROV1 ovarian 96.8% and 88.2% | OVCAR-3 ovarian 84.5% and 119% | HS 578T breast 91.5% and 111% | NCI/ADR-RES ovarian 113% and 97.5% | T-47D breast 97.4% and 96.2% | BT-549 breast 125% and 83.4% | MDA-MB-435 melanoma 99% and 106% | SW-620 colon 113% | MCF7 breast 103% and 96.7% | HCT-116 colon 96.4% and 100% | HCC-2998 colon 143% and 109% | KM12 colon 106% and 108%

O=C(/C=C\c1ccc(Cl)c(Cl)c1)c1ccccc1
inactive: SR leukemia 13.1% and 106% | OVCAR-8 ovarian 79.2% and 98.9% | OVCAR-5 ovarian 93.7% and 106% | OVCAR-4 ovarian 88.3% | SK-OV-3 ovarian 101% and 96.4% | IGROV1 ovarian 92.7% and 82.4% | OVCAR-3 ovarian 93.6% and 98% | HS 578T breast 111% | NCI/ADR-RES ovarian 99.1% and 105% | T-47D breast 77.4% and 86.9% | BT-549 breast 103% | MDA-MB-435 melanoma 70.5% and 100% | SW-620 colon 31.9% and 95.1% | MCF7 breast 18.8% and 28.2% | HCT-116 colon 22.7% and 62.1% | HCC-2998 colon 95.2% and 104% | KM12 colon 96.6%
-27.3% (active) and 89.4% (inactive): RPMI-8226 leukemia

CS(=O)(=O)Nc1cc(-c2ccc3ncnc(Nc4ccc(F)c(Cl)c4)c3c2)cnc1Cl
active: SR leukemia 0.546% | RPMI-8226 leukemia -24% | SK-OV-3 ovarian -19.6% | IGROV1 ovarian -14.1% | OVCAR-3 ovarian -22.6% | HS 578T breast -11.5% | T-47D breast -7.45% | BT-549 breast -21.7% | MDA-MB-435 melanoma 9.94% | MCF7 breast 5.44% | HCT-116 colon 1.28% | KM12 colon 7.66%
inactive: OVCAR-8 ovarian 15.8% | OVCAR-5 ovarian 15.3% | OVCAR-4 ovarian 17.6% | NCI/ADR-RES ovarian 34.2% | SW-620 colon 13.8% | HCC-2998 colon 16.1%

O=C1OCC2=C1C(c1cccc([N+](=O)[O-])c1)c1cc3c(cc1N2CCO)CCC3 (stereo not given)
active: OVCAR-8 ovarian 5.88% | OVCAR-3 ovarian -1.17% | NCI/ADR-RES ovarian 3.57% | MDA-MB-435 melanoma -34.9% | HCT-116 colon 7.18% | HCC-2998 colon 6.84%
inactive: SR leukemia 15.2% | RPMI-8226 leukemia 17% | OVCAR-5 ovarian 43.5% | OVCAR-4 ovarian 40% | SK-OV-3 ovarian 27% | IGROV1 ovarian 25.9% | HS 578T breast 21.9% | T-47D breast 65.9% | BT-549 breast 31.5% | SW-620 colon 22.2% | MCF7 breast 20% | KM12 colon 15.7%

O=C(Nc1ccc(F)cc1)c1cc2cc(Nc3nc(-c4ccccc4)nc4ccccc34)ccc2oc1=O
inactive: SR leukemia 86.6% | RPMI-8226 leukemia 97.9% | OVCAR-8 ovarian 100% | OVCAR-5 ovarian 106% | OVCAR-4 ovarian 111% | SK-OV-3 ovarian 98.2% | IGROV1 ovarian 101% | OVCAR-3 ovarian 105% | HS 578T breast 103% | NCI/ADR-RES ovarian 95.5% | T-47D breast 95.7% | BT-549 breast 100% | MDA-MB-435 melanoma 108% | SW-620 colon 107% | MCF7 breast 97.9% | HCT-116 colon 96.3% | HCC-2998 colon 113% | KM12 colon 102%

CCCCSc1ccc2nc(-c3ccc(OCCCN=C(N)N)cc3)cn2c1
inactive: SR leukemia 85.8% | OVCAR-8 ovarian 90.9% | OVCAR-5 ovarian 73% | OVCAR-4 ovarian 96.8% | SK-OV-3 ovarian 111% | IGROV1 ovarian 52.3% | OVCAR-3 ovarian 30.8% | HS 578T breast 35.5% | NCI/ADR-RES ovarian 104% | T-47D breast 90.7% | BT-549 breast 54.2% | MDA-MB-435 melanoma 47.6% | SW-620 colon 83.5% | MCF7 breast 47% | HCT-116 colon 42.2% | HCC-2998 colon 59.2% | KM12 colon 34.3%
active: RPMI-8226 leukemia -27.2%

CC1(C)C(N)=Nc2cc(OCCCN3Cc4ccc(OCCc5cn(CC(=O)N6CCC(CCN7CCCC7)CC6)nn5)cc4C3)c(OCC3CC3)cc21
inactive: SR leukemia 115% | RPMI-8226 leukemia 88.8% | OVCAR-8 ovarian 92% | OVCAR-5 ovarian 95% | OVCAR-4 ovarian 94.6% | SK-OV-3 ovarian 105% | IGROV1 ovarian 101% | OVCAR-3 ovarian 114% | HS 578T breast 97.2% | NCI/ADR-RES ovarian 103% | T-47D breast 92.3% | BT-549 breast 100% | MDA-MB-435 melanoma 102% | SW-620 colon 109% | MCF7 breast 89.3% | HCT-116 colon 103% | HCC-2998 colon 122% | KM12 colon 107%

c1cc(NCCCCN2CCOCC2)c2ccc3c(ccc4c(NCCN5CCOCC5)ccnc43)c2n1
inactive: RPMI-8226 leukemia 98.2% | OVCAR-8 ovarian 79.2% | OVCAR-5 ovarian 111% | OVCAR-4 ovarian 91.5% | SK-OV-3 ovarian 101% | IGROV1 ovarian 65.6% | OVCAR-3 ovarian 105% | HS 578T breast 88.6% | NCI/ADR-RES ovarian 88.1% | T-47D breast 94.9% | BT-549 breast 103% | MDA-MB-435 melanoma 98.5% | MCF7 breast 58.5% | HCT-116 colon 48.4% | HCC-2998 colon 87.8% | KM12 colon 92.1%
active: SR leukemia -7.92% | SW-620 colon -16.5%

Cc1ccc2[nH]c(=S)[nH]c(=O)c2c1
inactive: SR leukemia 90.7% | RPMI-8226 leukemia 109% | OVCAR-8 ovarian 104% | OVCAR-5 ovarian 107% | OVCAR-4 ovarian 102% | SK-OV-3 ovarian 105% | IGROV1 ovarian 103% | OVCAR-3 ovarian 105% | HS 578T breast 104% | NCI/ADR-RES ovarian 104% | T-47D breast 89% | BT-549 breast 101% | MDA-MB-435 melanoma 101% | SW-620 colon 103% | MCF7 breast 99.8% | HCT-116 colon 101% | HCC-2998 colon 98.2% | KM12 colon 100%

COc1cc(F)c(/C=C/c2cc(/C=C/c3cc(OC)c(OC)cc3F)n(-c3cc(F)cc(F)c3)n2)cc1OC
inactive: RPMI-8226 leukemia 18% | OVCAR-8 ovarian 36.6% | OVCAR-5 ovarian 51.4% | OVCAR-4 ovarian 49.9% | SK-OV-3 ovarian 108% | IGROV1 ovarian 88.6% | OVCAR-3 ovarian 24.2% | HS 578T breast 38% | NCI/ADR-RES ovarian 12% | T-47D breast 64% | BT-549 breast 75.5% | HCT-116 colon 100% | HCC-2998 colon 85.5% | KM12 colon 27.9%
active: SR leukemia 8.98% | MDA-MB-435 melanoma -4.07% | SW-620 colon 0.82% | MCF7 breast 8.88%

O=S(=O)(Nc1ccc(F)cc1)c1ccc(-c2cnc(C3CC3)o2)cc1
active: NCI/ADR-RES ovarian -0.888% | MDA-MB-435 melanoma -10.3%
inactive: SR leukemia 11.6% | RPMI-8226 leukemia 17.2% | OVCAR-8 ovarian 30.4% | OVCAR-5 ovarian 59.1% | OVCAR-4 ovarian 69.9% | SK-OV-3 ovarian 39.7% | IGROV1 ovarian 37.9% | OVCAR-3 ovarian 10.2% | HS 578T breast 14.1% | T-47D breast 32.6% | BT-549 breast 52.8% | SW-620 colon 20.6% | MCF7 breast 16.3% | HCT-116 colon 18.8% | HCC-2998 colon 56.4% | KM12 colon 21.2%

Cc1c(C(=O)OCCCCOC(=O)c2c(C)n(C)c3scc[n+]23)[n+]2ccsc2n1C
inactive: SR leukemia 117% | RPMI-8226 leukemia 96.1% | OVCAR-8 ovarian 96.2% | OVCAR-5 ovarian 83.5% | OVCAR-4 ovarian 103% | SK-OV-3 ovarian 103% | IGROV1 ovarian 110% | OVCAR-3 ovarian 95.3% | HS 578T breast 179% | NCI/ADR-RES ovarian 110% | T-47D breast 97.1% | BT-549 breast 110% | MDA-MB-435 melanoma 109% | SW-620 colon 125% | MCF7 breast 100% | HCT-116 colon 107% | HCC-2998 colon 115% | KM12 colon 118%

CCNC(=O)Nc1ncccc1OCc1ccc(F)cc1
inactive: SR leukemia 105% | RPMI-8226 leukemia 106% | OVCAR-8 ovarian 109% | OVCAR-5 ovarian 92.4% | OVCAR-4 ovarian 96.4% | SK-OV-3 ovarian 94.2% | IGROV1 ovarian 102% | OVCAR-3 ovarian 102% | HS 578T breast 112% | NCI/ADR-RES ovarian 93.4% | T-47D breast 90.3% | BT-549 breast 114% | MDA-MB-435 melanoma 101% | SW-620 colon 104% | MCF7 breast 84% | HCT-116 colon 97.9% | HCC-2998 colon 91.2% | KM12 colon 88.1%
